Test results from the supplement of paper PMC10849652.
The full data set covers some 8,800 targets. This sample favours those with a hit. About 0.5% of all pairs of compound and target were hits. A number with no mark means an inactive call.

Tests used:
Test in all cases: log2 fold change, soluble protein after heating vs DMSO (PISA); higher = thermal stabilisation; K562 lysate, 10 uM; active = over 0.2 and 3.5 SD of the protein, either way, in both replicates (recomputed)
vemurafenib = compound: CCCS(=O)(=O)Nc1ccc(F)c(C(=O)c2c[nH]c3ncc(-c4ccc(Cl)cc4)cc23)c1F [vemurafenib]
Method in brief: (§1)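 Following dounce homogenisation of K562 pellets in PBS pH 7.4 with 1 mM MgCl2, crude extract at 1 mg/mL protein was incubated for 30 min with 10 μM compound. Aliquots were then heated for 3 min over 48°C-58°C and pooled, NP-40 was added to 0.5% at 4°C, and soluble protein was recovered as the supernatant at 21,000xg for 90 min. Channel-sum-equalised TMTpro 16plex LC-MS/MS quantified this protein. Each value, from duplicates, is a log-two fold change in thermal stability relative to solvent controls.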

[1] = compound: CCCS(=O)(=O)Nc1ccc(F)c(C(=O)c2c[nH]c3ncc(Cl)cc23)c1F
Method in brief: as §1

barasertib = compound: CCN(CCCOc1ccc2c(Nc3cc(CC(=O)Nc4cccc(F)c4)[nH]n3)ncnc2c1)CCOP(=O)(O)O [barasertib]
Method in brief: as §1

[2] = compound: CC[C@@H]1C(=O)N(C)c2cnc(Nc3ccc(C(=O)NC4CCN(C)CC4)cc3OC)nc2N1C1CCCC1
Method in brief: as §1

volasertib = compound: CC[C@@H]1C(=O)N(C)c2cnc(Nc3ccc(C(=O)N[C@H]4CC[C@H](N5CCN(CC6CC6)CC5)CC4)cc3OC)nc2N1C(C)C [volasertib]
Method in brief: as §1

[3] = compound: CCn1c(C(=O)N(C2CC2)C2CC2)cc2c3c(ncn3C)c(Nc3cc(C)n(C)n3)nc21
Method in brief: as §1

[4] = compound: CCn1cc(-c2ccnc3[nH]c(-c4cccc(CN(C)C)c4)cc23)c(-c2ccc(NC(=O)N(C)C)cc2)n1
Method in brief: as §1

[5] = compound: CN1CCC(CNc2ccc3ncc(-c4cccc(OC(F)(F)F)c4)n3n2)CC1
Method in brief: as §1

saracatinib = compound: CN1CCN(CCOc2cc(OC3CCOCC3)c3c(Nc4c(Cl)ccc5c4OCO5)ncnc3c2)CC1 [saracatinib]
Method in brief: as §1

sotrastaurin = compound: CN1CCN(c2nc(C3=C(c4c[nH]c5ccccc45)C(=O)NC3=O)c3ccccc3n2)CC1 [sotrastaurin]
Method in brief: as §1

alvocidib = compound: CN1CC[C@H](c2c(O)cc(O)c3c(=O)cc(-c4ccccc4Cl)oc23)[C@H](O)C1 [alvocidib]
Method in brief: as §1

Tubastatin A = compound: CN1CCc2c(c3ccccc3n2Cc2ccc(C(=O)NO)cc2)C1 [Tubastatin A]
Method in brief: as §1

[6] = compound: CNC(=O)C1=CC=CC=C1NC2=NC(=NC=C2Cl)NC3=C(C=C(C=C3)N4CCOCC4)OC
Method in brief: as §1

defactinib = compound: CNC(=O)c1ccc(Nc2ncc(C(F)(F)F)c(NCc3nccnc3N(C)S(C)(=O)=O)n2)cc1 [defactinib]
Method in brief: as §1

[7] = compound: CNc1nc(-c2ccc3c(N)n[nH]c3c2)cc(N2C[C@@H](C(=O)NC3CCCCC3)CC[C@H]2C)n1
Method in brief: as §1

encorafenib = compound: COC(=O)N[C@@H](C)CNc1nccc(-c2cn(C(C)C)nc2-c2cc(Cl)cc(NS(C)(=O)=O)c2F)n1 [encorafenib]
Method in brief: as §1

[8] = compound: COC(=O)[C@H](CCSC)NC(=O)C1=C(C=C(C=C1)NC[C@H](CS)N)C2=CC=CC=C2
Method in brief: as §1

alisertib = compound: COc1cc(Nc2ncc3c(n2)-c2ccc(Cl)cc2C(c2c(F)cccc2OC)=NC3)ccc1C(=O)O [alisertib]
Method in brief: as §1

[9] = compound: COc1cc2nc(-c3cc(F)ccc3O)nc(N[C@@H]3CNC[C@H]3C(C)(C)O)c2cc1OC
Method in brief: as §1

gefitinib = compound: COc1cc2ncnc(Nc3ccc(F)c(Cl)c3)c2cc1OCCCN1CCOCC1 [gefitinib]
Method in brief: as §1

Sequence of UniProt A6NDU8 (A6NDU8 whole entry, looked up): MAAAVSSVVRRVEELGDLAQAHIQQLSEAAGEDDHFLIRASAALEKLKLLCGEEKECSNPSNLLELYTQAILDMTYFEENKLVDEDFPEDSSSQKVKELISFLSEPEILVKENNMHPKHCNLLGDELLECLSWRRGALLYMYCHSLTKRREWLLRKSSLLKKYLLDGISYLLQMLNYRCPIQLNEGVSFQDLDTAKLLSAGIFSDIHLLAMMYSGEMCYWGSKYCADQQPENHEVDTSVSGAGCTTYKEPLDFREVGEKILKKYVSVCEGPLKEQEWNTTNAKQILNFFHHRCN
Sequence of UniProt Q8IWY9 (Q8IWY9 whole entry, looked up): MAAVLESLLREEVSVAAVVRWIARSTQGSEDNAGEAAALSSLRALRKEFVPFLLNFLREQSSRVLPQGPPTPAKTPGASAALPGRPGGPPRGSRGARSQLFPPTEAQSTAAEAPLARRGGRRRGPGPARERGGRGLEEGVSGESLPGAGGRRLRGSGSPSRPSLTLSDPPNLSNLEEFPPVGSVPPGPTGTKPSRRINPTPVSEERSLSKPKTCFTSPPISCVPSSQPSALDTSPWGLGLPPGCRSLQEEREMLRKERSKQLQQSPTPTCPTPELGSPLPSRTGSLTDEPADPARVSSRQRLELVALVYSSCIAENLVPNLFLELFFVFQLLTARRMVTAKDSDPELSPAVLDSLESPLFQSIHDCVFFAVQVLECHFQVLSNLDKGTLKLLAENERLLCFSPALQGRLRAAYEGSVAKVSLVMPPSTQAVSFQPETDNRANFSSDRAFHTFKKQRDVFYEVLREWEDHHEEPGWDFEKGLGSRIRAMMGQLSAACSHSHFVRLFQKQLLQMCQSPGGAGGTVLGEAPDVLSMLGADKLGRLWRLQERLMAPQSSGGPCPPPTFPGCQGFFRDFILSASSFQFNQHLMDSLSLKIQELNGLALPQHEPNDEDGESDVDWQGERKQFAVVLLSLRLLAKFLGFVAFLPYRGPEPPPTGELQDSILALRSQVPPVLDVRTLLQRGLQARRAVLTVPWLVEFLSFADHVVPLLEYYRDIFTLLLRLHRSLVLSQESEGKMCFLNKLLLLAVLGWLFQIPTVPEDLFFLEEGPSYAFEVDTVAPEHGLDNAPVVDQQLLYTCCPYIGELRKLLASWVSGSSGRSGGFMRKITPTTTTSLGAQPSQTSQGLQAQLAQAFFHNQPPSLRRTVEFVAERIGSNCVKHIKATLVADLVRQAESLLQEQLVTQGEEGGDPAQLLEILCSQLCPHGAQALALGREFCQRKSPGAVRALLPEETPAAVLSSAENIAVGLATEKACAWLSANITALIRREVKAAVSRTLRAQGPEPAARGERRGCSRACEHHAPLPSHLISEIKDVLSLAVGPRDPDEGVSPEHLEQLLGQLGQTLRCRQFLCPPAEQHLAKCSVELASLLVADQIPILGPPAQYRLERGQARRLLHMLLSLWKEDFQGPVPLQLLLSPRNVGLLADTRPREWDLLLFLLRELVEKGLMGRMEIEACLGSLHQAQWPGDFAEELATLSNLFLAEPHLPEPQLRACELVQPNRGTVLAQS
Sequence of UniProt P22676 (P22676 whole entry, looked up): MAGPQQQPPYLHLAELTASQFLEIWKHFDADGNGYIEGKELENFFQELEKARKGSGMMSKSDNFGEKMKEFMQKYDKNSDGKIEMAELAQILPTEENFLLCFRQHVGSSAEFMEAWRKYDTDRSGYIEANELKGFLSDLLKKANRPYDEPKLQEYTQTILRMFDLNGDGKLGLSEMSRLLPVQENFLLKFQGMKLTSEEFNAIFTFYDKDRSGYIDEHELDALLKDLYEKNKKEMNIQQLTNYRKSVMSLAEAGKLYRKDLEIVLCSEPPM
Sequence of UniProt O75909 (O75909 whole entry, looked up): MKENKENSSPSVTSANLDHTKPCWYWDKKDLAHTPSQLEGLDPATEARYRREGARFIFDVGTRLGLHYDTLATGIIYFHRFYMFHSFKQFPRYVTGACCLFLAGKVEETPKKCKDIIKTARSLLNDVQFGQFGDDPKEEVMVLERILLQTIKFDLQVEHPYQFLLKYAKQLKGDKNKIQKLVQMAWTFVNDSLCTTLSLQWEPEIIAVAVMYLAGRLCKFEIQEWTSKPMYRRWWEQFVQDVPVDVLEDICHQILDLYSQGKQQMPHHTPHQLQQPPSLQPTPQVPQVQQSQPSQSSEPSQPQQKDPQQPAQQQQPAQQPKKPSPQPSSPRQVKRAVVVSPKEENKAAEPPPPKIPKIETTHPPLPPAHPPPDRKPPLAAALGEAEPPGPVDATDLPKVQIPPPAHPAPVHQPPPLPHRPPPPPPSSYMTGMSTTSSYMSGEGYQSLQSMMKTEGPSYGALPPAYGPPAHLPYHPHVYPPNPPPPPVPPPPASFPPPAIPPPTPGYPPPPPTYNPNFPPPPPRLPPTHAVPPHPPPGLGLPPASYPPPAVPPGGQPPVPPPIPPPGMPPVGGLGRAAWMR
Sequence of UniProt O00311 (O00311 whole entry, looked up): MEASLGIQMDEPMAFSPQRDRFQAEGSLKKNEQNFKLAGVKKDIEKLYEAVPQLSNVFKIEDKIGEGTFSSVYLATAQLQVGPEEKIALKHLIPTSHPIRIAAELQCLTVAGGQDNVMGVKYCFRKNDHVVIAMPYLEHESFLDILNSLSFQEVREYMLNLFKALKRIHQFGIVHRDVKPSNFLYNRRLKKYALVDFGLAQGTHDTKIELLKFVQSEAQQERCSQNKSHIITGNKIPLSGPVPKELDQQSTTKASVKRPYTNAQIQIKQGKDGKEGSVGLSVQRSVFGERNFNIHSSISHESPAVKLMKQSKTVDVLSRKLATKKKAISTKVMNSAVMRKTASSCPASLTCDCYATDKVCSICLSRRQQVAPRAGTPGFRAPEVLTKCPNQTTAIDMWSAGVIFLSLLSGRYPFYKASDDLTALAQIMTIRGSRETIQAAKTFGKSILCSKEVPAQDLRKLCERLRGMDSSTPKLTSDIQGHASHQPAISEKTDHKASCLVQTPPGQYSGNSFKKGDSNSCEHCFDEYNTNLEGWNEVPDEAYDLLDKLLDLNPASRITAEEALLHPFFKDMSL
Sequence of UniProt Q9H3Q1 (Q9H3Q1 whole entry, looked up): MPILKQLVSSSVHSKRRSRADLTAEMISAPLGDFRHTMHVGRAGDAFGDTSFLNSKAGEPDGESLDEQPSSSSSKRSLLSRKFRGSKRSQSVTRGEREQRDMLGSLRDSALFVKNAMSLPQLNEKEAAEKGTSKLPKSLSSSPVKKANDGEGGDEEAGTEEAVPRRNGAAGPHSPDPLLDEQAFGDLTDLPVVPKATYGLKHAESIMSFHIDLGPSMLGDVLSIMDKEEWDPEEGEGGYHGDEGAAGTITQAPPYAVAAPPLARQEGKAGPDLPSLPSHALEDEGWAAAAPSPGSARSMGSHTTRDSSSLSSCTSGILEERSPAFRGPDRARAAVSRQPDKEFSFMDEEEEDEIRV
Sequence of UniProt Q00535 (Q00535 whole entry, looked up): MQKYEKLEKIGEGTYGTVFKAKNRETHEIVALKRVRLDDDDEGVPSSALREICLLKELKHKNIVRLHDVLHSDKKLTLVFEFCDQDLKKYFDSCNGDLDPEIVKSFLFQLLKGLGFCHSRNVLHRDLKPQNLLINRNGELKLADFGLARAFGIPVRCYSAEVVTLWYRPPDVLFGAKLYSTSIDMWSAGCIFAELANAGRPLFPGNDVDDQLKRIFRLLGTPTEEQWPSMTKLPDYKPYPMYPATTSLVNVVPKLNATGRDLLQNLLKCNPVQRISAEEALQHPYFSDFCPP

| Target | log2 fold change (vemurafenib) | log2 fold change [1] | log2 fold change (barasertib) | log2 fold change [2] | log2 fold change (volasertib) | log2 fold change [3] | log2 fold change [4] | log2 fold change [5] | log2 fold change (saracatinib) | log2 fold change (sotrastaurin) | log2 fold change (alvocidib) | log2 fold change (Tubastatin A) | log2 fold change [6] | log2 fold change (defactinib) | log2 fold change [7] | log2 fold change (encorafenib) | log2 fold change [8] | log2 fold change (alisertib) | log2 fold change [9] | log2 fold change (gefitinib) |
| --- | --- | --- | --- | --- | --- | --- | --- | --- | --- | --- | --- | --- | --- | --- | --- | --- | --- | --- | --- | --- |
| BORCS5 (UniProt Q969J3) | 0.044 | 0.005 | 0.201 (active) | 0.057 | 0.027 | -0.01 | 0.075 | -0.055 | 0.013 | 0.017 | -0.012 | 0.043 | -0.001 | 0.067 | 0.032 | 0.074 | -0.09 | -0.014 | 0.01 | -0.079 |
| BCKDK (UniProt O14874) | -0.036 | 0.002 | -0.028 | 0.203 | -0.037 | 0.067 | -0.033 | 0.059 | 0.031 | 0.028 | 0.029 | -0.117 | -0.005 | 0.029 | -0.098 | -0.061 | 0.066 | 0.023 | -0.027 | 0.053 |
| C5orf51 (UniProt A6NDU8) | -0.002 | 0.009 | 0.046 | -0.014 | -0.029 | 0.053 | 0.036 | -0.137 | 0.016 | 0.036 | 0.075 | -0.123 | -0.01 | -0.045 | -0.043 | -0.006 | 0.144 | 0.023 | 0.038 | 0.056 |
| CALB2 (UniProt P22676) | 0.064 | 0.046 | 0.375 (active) | -0.036 | 0.017 | 0.023 | -0.065 | 0.066 | -0.008 | -0.061 | -0.028 | -0.022 | -0.028 | -0.062 | 0.034 | -0.014 | -0.003 | -0.008 | -0.01 | 0.112 |
| CCNK isoform 4 (UniProt O75909) | -0.013 | 0.006 | -0.028 | 0.04 | -0.009 | -0.007 | -0.185 | 0.095 | 0.049 | 0.004 | -0.094 | -0.004 | 0.01 | -0.011 | 0.009 | 0.017 | -0.035 | 0.071 | 0 | 0.046 |
| CDC42EP4 (UniProt Q9H3Q1) | 0.01 | -0.01 | 0.013 | 0.162 | 0.013 | -0.04 | -0.021 | 0.042 | -0.064 | -0.012 | -0.086 | -0.013 | 0.041 | 0.033 | 0.113 | 0.079 | -0.054 | -0.085 | -0.017 | 0.006 |
| CDAN1 (UniProt Q8IWY9) | -0.047 | 0.004 | 0.014 | -0.093 | -0.034 | 0.031 | -0.03 | -0.012 | 0.002 | -0.005 | -0.034 | -0.051 | 0.049 | 0.039 | 0.017 | -0.018 | 0.093 | 0.02 | -0.022 | -0.012 |
| CDC7 (UniProt O00311) | 0.065 | 0.073 | -0.005 | 0.039 | -0.097 | -0.003 | -0.01 | -0.073 | 0.004 | 0.036 | -0.081 | -0.112 | 0.077 | 0.007 | 0.042 | 0.011 | 0.078 | -0.059 | -0.04 | -0.036 |
| CDK5 (UniProt Q00535) | -0.021 | 0.022 | – | -0.08 | -0.079 | 0.008 | -0.055 | 0.071 | -0.008 | 0.175 | 1.07 (active) | -0.058 | 0.211 | 0.654 (active) | -0.032 | 0.024 | -0.1 | -0.032 | 0.03 | -0.027 |
